An excerpt weighted towards active compounds, which were near 3.5% of everything screened.
MITF inh: MITF inhibitors, primary screen, biochemical, AlphaScreen, human; hit rate 0.91% among 650,000; AID 1259374, 2018; inhibition, % at 2.6 µM; AlphaScreen MITF homodimerization, bead proximity signal; in the data active means inhibition above about 50%;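 further: 0% = vehicle wells with protein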
FBW7 act: FBW7 E3 ligase activators, primary screen, biochemical, AlphaScreen, human. AlphaScreen FBW7–phospho-cyclin E peptide binding, activator screen. normalized activity (activation), % at 26.1 µM. F-box/WD repeat-containing protein 7 (Homo sapiens), Q969H0. hit rate 0.13% among 650,000; in the data active means normalized activity above about 1.9%;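 further: purified mutant Fbw7 with reduced substrate affinity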
GPR151 ag: activators of human GPR151, primary screen, cell-based, PathHunter beta-arrestin, luminescence. PathHunter beta-arrestin GPR151 cells. activation, % at 11.2 µM. hit rate 1% among 650,000. AID 1508602, 2020; in the data active means activation above about 4.9%;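 further: 0% = median of compound wells and 100% = cells with positive control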
Target sequence (Q8TDV0 whole entry, looked up): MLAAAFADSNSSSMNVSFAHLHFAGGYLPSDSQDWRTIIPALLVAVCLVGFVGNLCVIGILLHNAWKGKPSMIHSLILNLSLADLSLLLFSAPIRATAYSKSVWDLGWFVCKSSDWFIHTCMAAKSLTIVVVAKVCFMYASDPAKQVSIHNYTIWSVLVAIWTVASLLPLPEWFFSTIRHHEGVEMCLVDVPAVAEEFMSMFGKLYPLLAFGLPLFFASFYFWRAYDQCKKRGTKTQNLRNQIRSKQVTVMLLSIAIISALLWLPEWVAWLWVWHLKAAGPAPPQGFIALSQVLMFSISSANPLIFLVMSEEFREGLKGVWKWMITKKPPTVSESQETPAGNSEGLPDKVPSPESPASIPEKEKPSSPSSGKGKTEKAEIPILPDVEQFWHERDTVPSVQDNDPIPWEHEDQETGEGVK
TEAD-YAP inh: TEAD-YAP interaction inhibition, primary screen, TEAD-YAP interaction inhibitor project, luminescence, HEK-TIYL cells | inhibition, % at 9.12 µM | hit rate 1.4% among 640,000 | AID 1259422, 2018 | TEAD-Gal4/YAP UAS-luciferase luminescence; in the data active means inhibition above about 32%;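 further: 0% = median of test compound wells and 100% = reference inhibitor wells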
* marks the source's active call; other numbers are inactive results.

SMILES	MITF inh	FBW7 act	GPR151 ag	TEAD-YAP inh
Fc1ccc(Nc2nc3nonc3nc2Nc2ccc(F)cc2F)c(F)c1	19	0	2	90*
Cc1cccc(-n2ncc3c(N4CCCC(C)C4)ncnc32)c1 (configuration not stated)	-16	0	-3	96*
CC(=O)c1cccc(NS(=O)(=O)c2ccc(NC(=O)c3ccccc3Cl)cc2)c1	4	0	0	39*
Cc1ccc2[nH]c3nc(N/N=C/c4ccc(O)cc4O)nnc3c2c1	22	-2	1	63*
O=C(O)C1Nc2c(O)cc(Cl)c([N+](=O)[O-])c2C2C=CCC12 (configuration not stated)	108*	0	-1	-6
COc1ccc(/C=C2/SC(=Nc3ccccc3)NC2=O)c(OC)c1	2	0	0	10
CCn1c(=N)n(CC(=O)c2ccc(Br)cc2)c2ccccc21	-6	3.4*	-1	-28
O=C(COc1ccc(Cl)cc1)Nc1ccc(NC(=O)c2ccco2)cc1	2	0	1	-4
CCCSc1nnc(CSc2nc(C)cc(C)n2)n1-c1ccc(Cl)cc1	12	0	0	0
c1ccc(Nc2nc(NCc3nc4ccccc4[nH]3)c3ncn(-c4ccsc4)c3n2)nc1	11	0	1	78*
CC(C)c1ccc(NC(=O)COc2ccc(C(C)C)cc2)cc1	0	0	2	8
c1cc(N2CCOCC2)ccc1Nc1nc(Nc2ccc(N3CCOCC3)cc2)c2ncn(C3CCCCC3)c2n1	52*	0	-1	7
Cc1n[nH]c(=O)nc1N/N=C/c1ccc(N(C)C)cc1	10	0	-7	55*
COc1cccc(C2=CC(c3cc(OC)ccc3OC)n3nnnc3N2)c1 (configuration not stated)	10	0	-2	50*
O=c1c(CN2CCN(c3ccccn3)CC2)coc2ccccc12	40	0	-1	38*
OC1CCN(c2ncn(-c3ccc(Nc4nccc(-c5cccc(N6CCOCC6)c5)n4)cc3)n2)CC1	-9	0	1	82*
CCOC(=O)C1CCN(C(=O)COc2ccc(C(C)(C)C)cc2)CC1	-4	0	0	60*
CC(C(=O)c1ccc(-c2ccccc2)cc1)[n+]1ccc2ccccc2c1 (configuration not stated)	7	0	0	56*
COc1cc(OC)c(OC)cc1/C=C1\C(=O)NC(=S)N(c2cccc(F)c2)C1=O	54*	0	-2	6
CCN(CC)CC(C)CNC(=O)c1cc(-c2ccccn2)nc2ccccc12 (configuration not stated)	-4	0	0	-6
O=C(Cn1cnc2c(nnn2Cc2ccc(F)cc2)c1=O)Nc1ccc(F)cc1F	15	0	0	1
CC1CCN(S(=O)(=O)c2ccc(N)cc2)CC1	-6	0	0	11
CCCCCn1c(SC(C)CC)nc2c1c(=O)[nH]c(=O)n2C (configuration not stated)	4	0	2	-15
O=[N+]([O-])c1cc(CN2CCN(c3ccccc3)CC2)c(O)c2ncccc12	61*	-1	0	48*
COc1cc(CN2CCN(C/C=C/c3ccccc3)CC2)c([N+](=O)[O-])cc1OC	4	0	-1	0
SMILES	MITF inh	FBW7 act	GPR151 ag	TEAD-YAP inh
Cc1cc(N(C)C)nc(N2CCC(C(=O)NCc3cccs3)CC2)n1	-2	0	-1	3
O=C(Cc1ccc(-n2cccc2)cc1)NCc1cccs1	8	0	0	45*
COc1cc(Cl)c(C)cc1NC(=O)COC(=O)C(CC(C)C)NC(N)=O (configuration not stated)	-16	0	0	-4
COc1ccc(Cc2cnc(NC(=O)/C=C/c3ccco3)s2)cc1	2	0	-1	64*
Cn1ccsc1=NC(=O)C1COc2ccccc2O1 (configuration not stated)	5	0	-5	-17
COc1cccc(C=O)c1OCc1ccc(Br)cc1	-9	0	-2	-8
COc1ccc(/C=C2/c3ccccc3-c3nc4ccccc4cc32)cc1OC	8	0	2	-11

Screening results (PubChem BioAssay)
